Data on 14 sequences can be found in paper PMC8384837, “Expanding the binding specificity for RNA recognition by a PUF domain”.

Numbering of substitutions follows the chain as printed.

Holding throughout (assay): yeast three-hybrid, YBZ-1, SC-Leu-His + 0.5 mM 3-AT, 4 days
Common to all, as to conditions: tags: N-Gal4 AD-HA kept; label: inside an RPR1-promoter hybrid RNA with tandem MS2 sites; ssRNA

In assay [1] the target is PUM1 PUF domain R8-RKK (Homo sapiens, UniProt Q14671 828-1176, N1122R;Y1123K;Q1126K). In a few lines: (§1)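 Each repeat of the Pumilio-1 PUF domain was randomized at its three base-contacting residues, and these libraries were co-expressed from a centromeric plasmid with matching RNA elements in strain YBZ-1. After four days on SC-Leu (input) or SC-Leu-His + 0.5 mM 3-AT (selection), the repeat regions were PCR-amplified and Illumina-sequenced. The interaction score compares variant frequency between input and selection as a log change, computed in log2 with a pseudocount of 1 for absent variants.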

For assay [2], the target named is PUM1 PUF domain R8-LYK (Homo sapiens, UniProt Q14671 828-1176, N1122L;Q1126K). In a few lines: as §1
The target in assay [3] is PUM1 PUF domain R8-HYP (Homo sapiens, UniProt Q14671 828-1176, N1122H;Q1126P). In a few lines: as §1
Sequence of PUM1 PUF domain R8-HYP (Q14671 828-1176 N1122H/Q1126P): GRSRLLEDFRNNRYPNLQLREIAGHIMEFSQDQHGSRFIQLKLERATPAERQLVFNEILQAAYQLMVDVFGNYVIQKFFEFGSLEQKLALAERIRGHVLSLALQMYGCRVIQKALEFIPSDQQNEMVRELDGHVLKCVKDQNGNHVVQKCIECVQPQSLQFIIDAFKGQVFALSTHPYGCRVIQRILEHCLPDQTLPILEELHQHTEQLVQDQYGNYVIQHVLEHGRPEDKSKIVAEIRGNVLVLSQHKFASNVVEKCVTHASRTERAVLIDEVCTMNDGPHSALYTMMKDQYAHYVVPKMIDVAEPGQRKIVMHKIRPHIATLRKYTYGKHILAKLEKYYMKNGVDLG
In assay [4] the target is PUM1 PUF domain R5-GWS (Homo sapiens, UniProt Q14671 828-1176, C1007G;R1008W;Q1011S). In a few lines:
as §1

The target of assay [5] is T1, PUM1 PUF domain R6-VFS (Homo sapiens, UniProt Q14671 828-1176, N1043V;Y1044F;Q1047S).
T1 sequence: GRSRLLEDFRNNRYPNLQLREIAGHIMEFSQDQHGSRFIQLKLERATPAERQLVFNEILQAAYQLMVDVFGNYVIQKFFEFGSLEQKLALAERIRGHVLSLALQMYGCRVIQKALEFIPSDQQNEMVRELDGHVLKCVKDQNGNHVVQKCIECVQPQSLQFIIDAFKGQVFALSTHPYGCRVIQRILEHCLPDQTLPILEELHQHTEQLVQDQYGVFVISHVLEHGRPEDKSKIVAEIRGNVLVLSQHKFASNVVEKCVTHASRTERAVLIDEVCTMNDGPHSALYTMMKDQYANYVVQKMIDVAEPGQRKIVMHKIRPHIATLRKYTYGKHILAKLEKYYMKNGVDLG
In a few lines:
as §1

In assay [6] the target is T2, PUM1 PUF domain R6-CFY (Homo sapiens, UniProt Q14671 828-1176, N1043C;Y1044F;Q1047Y).
T2 sequence: T1 sequence with V216C, S220Y
In a few lines: as §1

Assay [7] concerns the target PUM1 PUF domain R5-DFA (Homo sapiens, UniProt Q14671 828-1176, C1007D;R1008F;Q1011A). In a few lines: as §1
Assay [8] concerns the target PUM1 PUF domain R3-FSS (Homo sapiens, UniProt Q14671 828-1176, C935F;R936S;Q939S). In a few lines: as §1
Assay [9] concerns the target PUM1 PUF domain R7-TVA (Homo sapiens, UniProt Q14671 828-1176, S1079T;N1080V;E1083A). In a few lines:
as §1

The target of assay [10] is PUM1 PUF domain R7-RTL (Homo sapiens, UniProt Q14671 828-1176, S1079R;N1080T;E1083L). In a few lines:
as §1

The target in assay [11] is PUM1 PUF domain R7-RRA (Homo sapiens, UniProt Q14671 828-1176, S1079R;N1080R;E1083A). In a few lines: as §1
In assay [12] the target is PUM1 PUF domain R3-MWG (Homo sapiens, UniProt Q14671 828-1176, C935M;R936W;Q939G). In a few lines:
as §1

In assay [13] the target is PUM1 PUF domain R3-RRR (Homo sapiens, UniProt Q14671 828-1176, C935R;Q939R). In a few lines: as §1
Sequence of PUM1 PUF domain R3-RRR (Q14671 828-1176 C935R/Q939R): as the sequence (Q14671 828-1176 N1122H/Q1126P) above, with C108R, Q112R, H295N, P299Q counted along it
Assay [14] has as its target PUM1 PUF domain R2-CFP (Homo sapiens, UniProt Q14671 828-1176, N899C;Y900F;Q903P). In a few lines: as §1
Assay [15] concerns the target PUM1 PUF domain R5-KGL (Homo sapiens, UniProt Q14671 828-1176, C1007K;R1008G;Q1011L). In a few lines:
as §1

Assay [16] has as its target PUM1 PUF domain R1-RGI (Homo sapiens, UniProt Q14671 828-1176, S863R;R864G;Q867I). In a few lines:
as §1

Assay [17] concerns the target PUM1 PUF domain R1-CWR (Homo sapiens, UniProt Q14671 828-1176, S863C;R864W;Q867R). In a few lines: as §1
The target in assay [18] is PUM1 PUF domain R4-THP (Homo sapiens, UniProt Q14671 828-1176, N971T;Q975P). In a few lines: as §1
Assay [19] deals with T3, PUM1 PUF domain R6-AYQ (Homo sapiens, UniProt Q14671 828-1176, N1043A).
T3 sequence: T1 sequence with V216A, F217Y, S220Q
In a few lines:
as §1

Take “GGCUAGAACUAGUGGAUCCCCCGGCGCCCGGCGGCUCGAGCCCGGGUAAGCGUAAAUAGUCUGCAUGCCGCCGGGCGCCAUGCCUGCAGGUCGACUCUAGAAAACAUG”: the binding signal is 4.27 log2 enrichment (interaction score) in assay [1], 5.14 log2 enrichment (interaction score) in [2] and 5.46 log2 enrichment (interaction score) in [3].

In the case of “GGCUAGAACUAGUGGAUCCCCCGGCGCCCGGCGGCUCGAGCCCGGGUAAGUGUAAAUAGUCUGCAUGCCGCCGGGCGCCAUGCCUGCAGGUCGACUCUAGAAAACAUG”, the binding signal was 4.25 log2 enrichment (interaction score) in assay [1]; 4.65 log2 enrichment (interaction score) in assay [4]; 2.71 log2 enrichment (interaction score) in assay [5]; 5.28 log2 enrichment (interaction score) in assay [2]; 2.39 log2 enrichment (interaction score) in assay [6]; 4.36 log2 enrichment (interaction score) in assay [7].

As for “GGCUAGAACUAGUGGAUCCCCCGGCGCCCGGCGGCUCGAGCCCGGGUAAGUGUAAGUAGUCUGCAUGCCGCCGGGCGCCAUGCCUGCAGGUCGACUCUAGAAAACAUG”, the binding signal in assay [8] is 2.46 log2 enrichment (interaction score).

On to “GGCUAGAACUAGUGGAUCCCCCGGCGCCCGGCGGCUCGAGCCCGGGUAAGUUUAAAUAGUCUGCAUGCCGCCGGGCGCCAUGCCUGCAGGUCGACUCUAGAAAACAUG”, for which the binding signal was 3.46 log2 enrichment (interaction score) in [9], 3.26 log2 enrichment (interaction score) in [10] and 3.23 log2 enrichment (interaction score) in assay [11].

As for “GGCUAGAACUAGUGGAUCCCCCGGCGCCCGGCGGCUCGAGCCCGGGUAAGUGUAAUUAGUCUGCAUGCCGCCGGGCGCCAUGCCUGCAGGUCGACUCUAGAAAACAUG”, the binding signal in assay [12] is 3.86 log2 enrichment (interaction score); in assay [13], 3.73 log2 enrichment (interaction score).

Consider “GGCUAGAACUAGUGGAUCCCCCGGCGCCCGGCGGCUCGAGCCCGGGUAAGUGUAAAAAGUCUGCAUGCCGCCGGGCGCCAUGCCUGCAGGUCGACUCUAGAAAACAUG”, for which the binding signal in assay [14] was 10.2 log2 enrichment (interaction score).

Regarding “GGCUAGAACUAGUGGAUCCCCCGGCGCCCGGCGGCUCGAGCCCGGGUAAGUGUCAAUAGUCUGCAUGCCGCCGGGCGCCAUGCCUGCAGGUCGACUCUAGAAAACAUG”, the binding signal in assay [15] was 3.86 log2 enrichment (interaction score).

On to “GGCUAGAACUAGUGGAUCCCCCGGCGCCCGGCGGCUCGAGCCCGGGUAAGUGUAAAUCGUCUGCAUGCCGCCGGGCGCCAUGCCUGCAGGUCGACUCUAGAAAACAUG”, for which the binding signal in [16] was 2.06 log2 enrichment (interaction score); in assay [17], 6.18 log2 enrichment (interaction score).

For the sequence “GGCUAGAACUAGUGGAUCCCCCGGCGCCCGGCGGCUCGAGCCCGGGUAAGUGUAAAUUGUCUGCAUGCCGCCGGGCGCCAUGCCUGCAGGUCGACUCUAGAAAACAUG”, the binding signal in assay [16] is 1.53 log2 enrichment (interaction score).

For “GGCUAGAACUAGUGGAUCCCCCGGCGCCCGGCGGCUCGAGCCCGGGUAAGUGUAUAUAGUCUGCAUGCCGCCGGGCGCCAUGCCUGCAGGUCGACUCUAGAAAACAUG”, the binding signal in assay [18] was 2.79 log2 enrichment (interaction score).

“GGCUAGAACUAGUGGAUCCCCCGGCGCCCGGCGGCUCGAGCCCGGGUAAGUGAAAAUAGUCUGCAUGCCGCCGGGCGCCAUGCCUGCAGGUCGACUCUAGAAAACAUG”: the binding signal was 1.54 log2 enrichment (interaction score) in [6] and 4.26 log2 enrichment (interaction score) in assay [19].

In the case of “GGCUAGAACUAGUGGAUCCCCCGGCGCCCGGCGGCUCGAGCCCGGGUAAGUGUAAAUGGUCUGCAUGCCGCCGGGCGCCAUGCCUGCAGGUCGACUCUAGAAAACAUG”, in assay [17], the binding signal was 1.23 log2 enrichment (interaction score).

Turning to “GGCUAGAACUAGUGGAUCCCCCGGCGCCCGGCGGCUCGAGCCCGGGUAAGUCUAAAUAGUCUGCAUGCCGCCGGGCGCCAUGCCUGCAGGUCGACUCUAGAAAACAUG”, the binding signal in assay [11] is 5.23 log2 enrichment (interaction score).

For “GGCUAGAACUAGUGGAUCCCCCGGCGCCCGGCGGCUCGAGCCCGGGUAAGGGUAAAUAGUCUGCAUGCCGCCGGGCGCCAUGCCUGCAGGUCGACUCUAGAAAACAUG”, the binding signal in assay [3] is 2.77 log2 enrichment (interaction score).
